In PubChem BioAssay (Tox21):
Results filed as inconclusive are left out. Calls of active or inactive are those of the source. Unless noted, calls follow the shape of the dose curve; as a rule, active = well fitted curve in the direction sought with a large enough effect in the repeat runs; inconclusive = weak or mixed curves; inactive = no such curve, though single readings can be large; an effect the other way counts as inactive or inconclusive.

What was measured:
[1] = target: Progesterone receptor (Homo sapiens) (UniProt P06401); test: qHTS assay to identify small molecule agonists of the progesterone receptor (PR) signaling pathway (AID 1346784; calls by dose curve; also: nearly all actives have a fitted effect of over 30% in size)
Progesterone receptor (Homo sapiens), sequence (P06401 whole entry, looked up): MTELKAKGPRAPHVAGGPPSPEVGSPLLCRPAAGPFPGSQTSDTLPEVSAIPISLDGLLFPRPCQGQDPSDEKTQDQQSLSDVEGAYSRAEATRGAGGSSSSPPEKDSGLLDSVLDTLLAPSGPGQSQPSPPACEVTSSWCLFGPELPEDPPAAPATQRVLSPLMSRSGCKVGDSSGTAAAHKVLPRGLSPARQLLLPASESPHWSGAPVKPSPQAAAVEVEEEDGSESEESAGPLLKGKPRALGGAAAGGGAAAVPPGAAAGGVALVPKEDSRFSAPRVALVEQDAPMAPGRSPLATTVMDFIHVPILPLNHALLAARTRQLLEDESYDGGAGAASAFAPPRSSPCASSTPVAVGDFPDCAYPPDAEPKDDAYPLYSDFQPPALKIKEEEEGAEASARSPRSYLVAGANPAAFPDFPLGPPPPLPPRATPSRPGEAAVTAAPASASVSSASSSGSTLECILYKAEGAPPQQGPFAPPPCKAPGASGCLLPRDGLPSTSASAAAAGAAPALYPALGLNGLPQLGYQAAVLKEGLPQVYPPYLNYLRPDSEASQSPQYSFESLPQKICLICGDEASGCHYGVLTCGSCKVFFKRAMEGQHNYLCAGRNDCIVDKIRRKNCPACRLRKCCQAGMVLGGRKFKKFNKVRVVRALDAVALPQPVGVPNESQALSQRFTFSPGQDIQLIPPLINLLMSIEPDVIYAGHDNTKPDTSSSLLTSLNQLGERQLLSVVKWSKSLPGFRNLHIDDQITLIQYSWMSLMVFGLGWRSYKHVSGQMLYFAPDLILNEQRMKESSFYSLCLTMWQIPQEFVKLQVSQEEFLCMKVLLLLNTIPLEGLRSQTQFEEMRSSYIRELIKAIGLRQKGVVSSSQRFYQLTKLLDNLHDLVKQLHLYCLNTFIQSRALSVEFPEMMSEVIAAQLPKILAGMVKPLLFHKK
Method in brief: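 Agonist qHTS: compounds pinned onto 3,000 PR-UAS-bla HEK 293T cells per well in charcoal-stripped serum medium, 16hr at 37C, then beta-lactamase activity measured by LiveBLAzer FRET fluorescence after 2 hours at room temperature.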

[2] = target: Progesterone receptor (Homo sapiens) (UniProt P06401); test: qHTS assay to identify small molecule antagonists of the progesterone receptor (PR) signaling pathway (AID 1346795; active = well fitted inhibition curve with a large enough effect in the signal ratio in the repeat runs, not every such curve was filed as active; the % refers to the signal ratio)
Method in brief: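 Antagonist mode with agonist R5020 at 1 nM final and 16 hr incubation at 37C. Reporter was beta-lactamase driven by UAS in HEK293T (PR-UAS-bla), 2% charcoal-stripped serum; signal from LiveBLAzer FRET substrate, 2 hr at room temperature.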

[3] = qHTS assay to identify small molecule antagonists of the progesterone receptor (PR) signaling pathway - cell viability counter screen (AID 1346798); also: series mostly up to about 92 µM; nearly all actives have a fitted effect of over 50% in size
Method in brief: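 Cytotoxicity read as CellTiter-Glo luminescence (30 min, room temperature) in the same wells as the beta-lactamase readout. HEK293T PR-UAS-bla cells in charcoal-stripped 2% FBS received compound and R5020, then 16 h at 37C, 5% CO2.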

[4] = qHTS assay to identify small molecule agonists of the progesterone receptor (PR) signaling pathway - cell viability counter screen (AID 1346799; calls by dose curve; also: nearly all actives have a fitted effect of over 45% in size)
Method in brief: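 Cytotoxicity measured by CellTiter-Glo luminescence (30 min, RT) in the same wells as the PR beta-lactamase agonist read. Those HEK293T cells had 16 h compound treatment at 37 C in 2% charcoal-stripped FBS medium.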

[5] = qHTS assay to identify small molecule antagonists of the TGF-beta/Smad signaling pathway - cell viability counter screen (AID 1346824); also: nearly all actives have a fitted effect of over 50% in size
Method in brief: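 Cytotoxicity counter-screen run in the same wells as the beta-lactamase Smad reporter read: CellTiter-Glo luminescence after 30 min at room temperature. HEK 293T SBE-bla cells had 5 hr compound exposure at 37 C with TGF-beta1 (0.25 ng/mL stock).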

[6] = qHTS assay to identify small molecule agonists of the TGF-beta/Smad signaling pathway - cell viability counter screen (AID 1346829); also: top concentration of the series differs between compounds; nearly all actives have a fitted effect of over 45% in size
Method in brief: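 After overnight seating at 37 C and 5% CO2, reporter cells got compounds for 5 hr and FRET substrate for 2 hr; cell viability then came from CellTiter-Glo luminescence.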

[7] = qHTS assay to identify small molecule agonists of the TGF-beta/Smad signaling pathway (AID 1346859; active = well fitted activation curve with a large enough effect in the signal ratio in the repeat runs, not every such curve was filed as active; the % refers to the signal ratio; also: series mostly up to about 77 µM)
Method in brief: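 Fluorescence (ex 405 nm; em 460 and 530 nm) was read 2 h after LiveBLAzer FRET substrate at RT. The preceding compound treatment of overnight-plated SBE-bla HEK293T cells lasted 5 h at 37 C.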

[8] = target: Thyrotropin-releasing hormone receptor (Homo sapiens) (UniProt P34981); test: qHTS assay to identify small molecule antagonists of the thyrotropin-releasing hormone receptor (TRHR) signaling pathway (AID 1346877; active = well fitted inhibition curve with a large enough effect in the repeat runs, not every such curve was filed as active; also: series mostly up to about 51 µM)
Thyrotropin-releasing hormone receptor (Homo sapiens), sequence (P34981 whole entry, looked up): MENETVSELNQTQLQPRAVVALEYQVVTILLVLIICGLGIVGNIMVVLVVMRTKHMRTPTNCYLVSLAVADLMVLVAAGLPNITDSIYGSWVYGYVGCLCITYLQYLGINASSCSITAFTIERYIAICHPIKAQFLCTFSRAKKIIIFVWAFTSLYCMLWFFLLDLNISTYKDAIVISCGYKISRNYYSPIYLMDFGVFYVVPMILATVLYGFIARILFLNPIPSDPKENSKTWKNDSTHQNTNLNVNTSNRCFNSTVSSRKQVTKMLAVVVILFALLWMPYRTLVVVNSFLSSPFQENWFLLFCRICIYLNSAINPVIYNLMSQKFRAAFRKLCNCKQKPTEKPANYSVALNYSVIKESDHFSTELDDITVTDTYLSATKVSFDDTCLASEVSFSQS
Method in brief: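 Intracellular calcium fluorescence, read kinetically every second over 3 min, reports TRH-evoked signalling in HEK293 cells carrying TRHR. Test compounds were added 5 min ahead of a 1 nM TRH challenge.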

[9] = target: Thyrotropin-releasing hormone receptor (Homo sapiens) (UniProt P34981); test: qHTS assay to identify small molecule agonists of the thyrotropin-releasing hormone receptor (TRHR) signaling pathway (AID 1346891; calls by dose curve; also: series mostly up to about 58 µM)
Method in brief: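 Agonist-mode intracellular calcium readout: kinetic fluorescence over 3 min at 1 s intervals after compound addition to TRHR-HEK293 cells (18 h seeded, 2 h dye-loaded at 37 C). Fifteen concentrations, triplicates.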

[10] = Human pregnane X receptor (PXR) small molecule agonists, qHTS cell viability counter screen (AID 1346977); also: nearly all actives have a fitted effect of over 50% in size
Method in brief: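 Same-well viability read: CellTiter-Fluor added after 23 hr compound exposure, fluorescence measured 1 hr later. Cells were PXR-Luc HepG2 seeded at 2,000/well in 5% charcoal-stripped FBS medium, rested 5 hr before dosing at 37 C.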

[11] = Caspase-3/7 induction in HepG2 cells by small molecules, qHTS assay (AID 1346978); also: nearly all actives have a fitted effect of over 15% in size
Method in brief: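 Caspase-3/7 induction was measured by Caspase-Glo 3/7 luminescence (30 min, room temperature) after a 17 hr compound exposure of wild-type HepG2 cells seeded at 2,000 per well and pre-incubated 5 hr.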

[12] = Caspase-3/7 induction in CHO-K1 cells by small molecules, qHTS cell viability counter screen (AID 1346979); also: nearly all actives have a fitted effect of over 35% in size
Method in brief: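 Cytotoxicity counter screen: CellTiter-Fluor added to compound-treated wild-type CHO-K1 cells at 16 h (37C, 5% CO2), fluorescence measured 1 h later; same wells as caspase-3/7 measurement.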

[13] = Caspase-3/7 induction in CHO-K1 cells by small molecules, qHTS assay (AID 1346980); also: nearly all actives have a fitted effect of over 15% in size
Method in brief: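 Luminescent Caspase-Glo 3/7 read (30min, room temperature) quantified apoptosis induction. Cells were wild-type CHO-K1, treated with compound for 17hr at 37 C and 5% CO2.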

[14] = Caspase-3/7 induction in HepG2 cells by small molecules, qHTS cell viability counter screen (AID 1346981); also: series mostly up to about 92 µM; nearly all actives have a fitted effect of over 30% in size
Method in brief: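 HepG2, WT, 2,000 cells/well; 5 hr pre-incubation 37 C/5% CO2; compound pin-transferred from DMSO; 16 hr exposure; CellTiter-Fluor, 1 hr; fluorescence read.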

[15] = target: Nuclear receptor subfamily 1 group I member 2 (Homo sapiens) (UniProt O75469); test: Human pregnane X receptor (PXR) small molecule agonists, qHTS assay (AID 1346982); also: nearly all actives have a fitted effect of over 35% in size
Nuclear receptor subfamily 1 group I member 2 (Homo sapiens), sequence (O75469 whole entry, looked up): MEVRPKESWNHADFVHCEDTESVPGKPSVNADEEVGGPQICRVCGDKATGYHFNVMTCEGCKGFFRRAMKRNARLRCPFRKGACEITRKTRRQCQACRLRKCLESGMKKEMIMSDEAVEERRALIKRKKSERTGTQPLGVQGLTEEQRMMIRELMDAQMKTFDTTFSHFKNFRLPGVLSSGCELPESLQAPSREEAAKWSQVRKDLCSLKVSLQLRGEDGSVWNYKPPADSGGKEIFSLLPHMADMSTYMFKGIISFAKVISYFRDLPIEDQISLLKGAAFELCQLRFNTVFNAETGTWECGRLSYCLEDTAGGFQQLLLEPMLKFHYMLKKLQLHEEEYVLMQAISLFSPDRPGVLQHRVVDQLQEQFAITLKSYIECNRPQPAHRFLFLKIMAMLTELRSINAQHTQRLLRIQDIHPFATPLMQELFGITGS
Method in brief: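 Luciferase signal from ONE-Glo (30 min, room temperature) measured activation of hPXR-driven CYP3A4 reporter expression in PXR-Luc HepG2 cells treated with compounds for 24 hr at 37 C.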

[16] = target: Cytochrome P450 2D6 (Homo sapiens) (UniProt P10635); test: Cytochrome P450 Family 2 Subfamily D Member 6 (CYP2D6) small molecule antagonists: luciferase reporter qHTS assay (AID 1671196); also: series mostly up to about 120 µM; nearly all actives have a fitted effect of over 50% in size
Cytochrome P450 2D6 (Homo sapiens), sequence (P10635 whole entry, looked up): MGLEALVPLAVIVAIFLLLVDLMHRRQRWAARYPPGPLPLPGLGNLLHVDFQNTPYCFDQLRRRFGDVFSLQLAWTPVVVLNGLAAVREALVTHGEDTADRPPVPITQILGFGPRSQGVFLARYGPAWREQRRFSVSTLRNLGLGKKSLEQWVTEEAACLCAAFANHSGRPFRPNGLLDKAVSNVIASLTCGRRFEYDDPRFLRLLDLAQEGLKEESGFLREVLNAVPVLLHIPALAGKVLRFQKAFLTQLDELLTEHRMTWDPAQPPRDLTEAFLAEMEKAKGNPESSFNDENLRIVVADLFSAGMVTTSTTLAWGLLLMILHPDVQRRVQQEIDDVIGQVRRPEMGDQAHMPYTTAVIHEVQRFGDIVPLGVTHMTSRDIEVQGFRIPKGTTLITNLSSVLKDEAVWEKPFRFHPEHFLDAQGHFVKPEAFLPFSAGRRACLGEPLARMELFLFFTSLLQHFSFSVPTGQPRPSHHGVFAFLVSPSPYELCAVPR
Method in brief: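 Read-out is luminescence from luciferin formed by CYP2D6 turnover of a proluciferin substrate, recorded as relative luminescence units. Reactions ran 1 h at room temperature after NADPH regeneration solution was added.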

[17] = target: Nuclear receptor subfamily 1 group I member 2 (Rattus norvegicus) (UniProt Q9R1A7); test: Rat pregnane X receptor (rPXR) activation by small molecules, qHTS assay (AID 1346983); settings: rPXR luciferase reporter cells, One-Glo luminescence, 24 h; stronger effect = higher value; also: nearly all actives have a fitted effect of over 20% in size
Nuclear receptor subfamily 1 group I member 2 (Rattus norvegicus), sequence (Q9R1A7 whole entry, looked up): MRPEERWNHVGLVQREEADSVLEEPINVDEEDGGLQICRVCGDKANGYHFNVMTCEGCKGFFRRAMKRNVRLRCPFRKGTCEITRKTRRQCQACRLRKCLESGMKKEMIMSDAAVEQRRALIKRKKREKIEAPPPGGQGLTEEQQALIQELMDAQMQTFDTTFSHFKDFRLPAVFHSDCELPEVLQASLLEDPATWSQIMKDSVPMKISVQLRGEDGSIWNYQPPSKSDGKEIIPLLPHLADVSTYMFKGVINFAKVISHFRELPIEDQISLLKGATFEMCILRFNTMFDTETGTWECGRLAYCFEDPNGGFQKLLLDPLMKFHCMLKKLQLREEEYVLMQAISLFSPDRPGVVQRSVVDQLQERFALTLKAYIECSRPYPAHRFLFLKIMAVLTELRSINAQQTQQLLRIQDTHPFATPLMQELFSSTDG
Method in brief: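 Luminescent readout (One-Glo luciferase, 30 min room temperature) followed 24 hr compound treatment at 37 C of rPXR cells plated 2,000 per well and preincubated 5hr; qHTS format with compounds delivered in DMSO.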

[18] = target: Nuclear receptor subfamily 1 group I member 2 (Homo sapiens) (UniProt O75469); test: CYP3A4 induction through human pregnane X receptor (PXR) by small molecules, qHTS assay (AID 1346984); also: nearly all actives have a fitted effect of over 40% in size
Method in brief: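 Luminescence readout: luciferase signal after One-Glo (30 min, room temperature), following 3 h at 37C with 3uM final Luciferin-IPA P450 substrate. Cells were DPX-2 (HepG2, PXR/CYP3A4-luc co-transfected) dosed for 24 h.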

[19] = target: Nuclear receptor subfamily 1 group I member 2 (Homo sapiens) (UniProt O75469); test: Human pregnane X receptor (PXR) activation by small molecules, qHTS assay (AID 1346985); also: nearly all actives have a fitted effect of over 40% in size
Method in brief: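 DPX-2 cells (HepG2 co-transfected with a PXR response element and a CYP3A4-promoter luciferase construct) were seeded at 2,000 per well, rested 5 hr at 37C, then exposed to DMSO-dissolved compounds for 24 hr. Activation was read as luciferase luminescence.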

[20] = target: Cytochrome P450 2C19 (Homo sapiens) (UniProt P33261); test: Cytochrome P450 Family 2 Subfamily C Member 19 (CYP2C19) small molecule antagonists: luciferase reporter qHTS assay (AID 1671197); also: series mostly up to about 120 µM; nearly all actives have a fitted effect of over 65% in size
Cytochrome P450 2C19 (Homo sapiens), sequence (P33261 whole entry, looked up): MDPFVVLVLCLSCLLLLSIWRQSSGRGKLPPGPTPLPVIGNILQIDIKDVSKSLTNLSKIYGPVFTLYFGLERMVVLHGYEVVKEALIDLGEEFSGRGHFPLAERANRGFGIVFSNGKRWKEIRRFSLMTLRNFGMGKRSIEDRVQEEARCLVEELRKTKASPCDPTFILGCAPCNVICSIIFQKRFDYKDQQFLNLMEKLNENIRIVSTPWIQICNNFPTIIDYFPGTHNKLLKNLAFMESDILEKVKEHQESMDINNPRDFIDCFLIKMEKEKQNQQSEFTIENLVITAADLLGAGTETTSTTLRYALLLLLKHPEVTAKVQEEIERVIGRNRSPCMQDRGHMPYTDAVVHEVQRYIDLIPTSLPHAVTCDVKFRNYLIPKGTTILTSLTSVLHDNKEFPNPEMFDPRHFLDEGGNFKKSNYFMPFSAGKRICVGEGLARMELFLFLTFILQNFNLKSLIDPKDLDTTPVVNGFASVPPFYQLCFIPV
Method in brief: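 Inhibition of CYP2C19 was scored from loss of luminescence in a P450-Glo proluciferin substrate assay, NADPH-started and run 1 h at 37C, with ketoconazole as positive control.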
% is scaled to controls: 0 for no effect and ±100 for the full control effect.

COc1c(Cl)ccc(Cl)c1C(=O)O
inactive: Potency [1] | Potency [2] | Potency [3] | Potency [4] | Potency [5] | Potency [6] | Potency [7] | Potency [8] | outcome [9] | Potency [10] | Potency [11] | Potency [12] | Potency [13] | Potency [14] | Potency [15] | Potency [16]

OCc1ccc(Cl)cc1Cl
inactive: Potency [1] | Potency [2] | Potency [3] | Potency [4] | Potency [5] | Potency [6] | Potency [7] | Potency [8] | outcome [9] | Potency [10] | Potency [11] | Potency [12] | Potency [13] | Potency [14] | Potency [15] | max activation [17] -2.12% | Potency [18] | outcome [19] | Potency [16] | Potency [20]

NC(=O)NC(N)=O
inactive: Potency [1] | Potency [2] | Potency [3] | Potency [4] | Potency [5] | Potency [6] | Potency [7] | Potency [8] | outcome [9] | Potency [10] | Potency [11] | Potency [12] | Potency [13] | Potency [14] | Potency [15] | Potency [16] | Potency [20]

CC(=O)c1nccs1
inactive: Potency [1] | Potency [2] | Potency [3] | Potency [4] | Potency [5] | Potency [6] | Potency [7] | Potency [8] | outcome [9] | Potency [10] | Potency [11] | Potency [12] | Potency [13] | Potency [14] | Potency [15] | Potency [16]

CC(C)(CO)CO
inactive: Potency [1] | Potency [2] | Potency [3] | Potency [4] | Potency [5] | Potency [6] | Potency [7] | Potency [8] | outcome [9] | Potency [10] | Potency [11] | Potency [12] | Potency [13] | Potency [14] | Potency [15] | Potency [16]

CCOC(=O)CC(=O)OCC
inactive: Potency [1] | Potency [2] | Potency [3] | Potency [4] | Potency [5] | Potency [6] | Potency [7] | Potency [8] | outcome [9] | Potency [10] | Potency [11] | Potency [12] | Potency [13] | Potency [14] | Potency [15] | Potency [16] | Potency [20]

Cc1ncc(CO)c(CO)c1O
inactive: Potency [1] | Potency [2] | Potency [3] | Potency [4] | Potency [5] | Potency [6] | Potency [7] | Potency [8] | outcome [9] | Potency [10] | Potency [11] | Potency [12] | Potency [13] | Potency [14] | Potency [15] | Potency [16] | Potency [20]

CCOC(=O)c1ccc(O)cc1
inactive: Potency [1] | Potency [2] | Potency [3] | Potency [4] | Potency [5] | Potency [6] | Potency [7] | Potency [8] | outcome [9] | Potency [10] | Potency [11] | Potency [12] | Potency [13] | Potency [14] | Potency [15] | max activation [17] -2.61% | outcome [19]
